The results in this text go back to article PMC11208138.

What all share (test): cross-link between two proteins; cross-linking mass spectrometry
The target of experiment [1] is Heterogeneous nuclear ribonucleoproteins C1/C2 (UniProt P07910).
For the next experiment, the target named is NHP2-like protein 1 (UniProt P55769).
Experiment [2] concerns the target Ubiquitin carboxyl-terminal hydrolase 39 (UniProt Q53GS9).
In experiment [3] the target is Serine/arginine-rich splicing factor 1 (UniProt Q07955).
Chain of Serine/arginine-rich splicing factor 1 (Q07955 whole entry): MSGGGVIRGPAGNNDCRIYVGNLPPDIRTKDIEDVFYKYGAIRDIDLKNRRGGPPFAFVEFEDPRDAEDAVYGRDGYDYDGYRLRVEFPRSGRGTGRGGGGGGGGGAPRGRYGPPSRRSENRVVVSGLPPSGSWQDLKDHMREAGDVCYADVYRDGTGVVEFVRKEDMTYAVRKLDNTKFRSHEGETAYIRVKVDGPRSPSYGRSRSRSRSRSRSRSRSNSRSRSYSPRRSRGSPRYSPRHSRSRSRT

Chain of Ubiquitin carboxyl-terminal hydrolase 39 (Q53GS9 whole entry): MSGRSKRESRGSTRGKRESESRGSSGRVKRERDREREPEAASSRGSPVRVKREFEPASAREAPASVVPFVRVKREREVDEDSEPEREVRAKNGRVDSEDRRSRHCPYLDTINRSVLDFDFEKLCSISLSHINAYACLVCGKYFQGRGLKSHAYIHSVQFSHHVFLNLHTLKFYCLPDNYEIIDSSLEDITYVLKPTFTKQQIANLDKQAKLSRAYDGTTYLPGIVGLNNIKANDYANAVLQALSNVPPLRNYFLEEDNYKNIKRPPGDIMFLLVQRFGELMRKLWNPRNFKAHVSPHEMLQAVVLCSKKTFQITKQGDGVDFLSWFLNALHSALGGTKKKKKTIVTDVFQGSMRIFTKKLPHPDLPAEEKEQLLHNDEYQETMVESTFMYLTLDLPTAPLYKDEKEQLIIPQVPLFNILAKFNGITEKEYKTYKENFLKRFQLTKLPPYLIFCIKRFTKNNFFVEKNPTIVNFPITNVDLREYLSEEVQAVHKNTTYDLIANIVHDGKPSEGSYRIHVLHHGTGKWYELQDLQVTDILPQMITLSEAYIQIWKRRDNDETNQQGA
Chain of NHP2-like protein 1 (P55769 whole entry): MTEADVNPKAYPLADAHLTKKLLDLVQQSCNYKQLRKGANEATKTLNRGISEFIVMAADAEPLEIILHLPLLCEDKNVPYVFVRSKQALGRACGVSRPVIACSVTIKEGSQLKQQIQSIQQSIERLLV
Chain of Heterogeneous nuclear ribonucleoproteins C1/C2 (P07910 whole entry): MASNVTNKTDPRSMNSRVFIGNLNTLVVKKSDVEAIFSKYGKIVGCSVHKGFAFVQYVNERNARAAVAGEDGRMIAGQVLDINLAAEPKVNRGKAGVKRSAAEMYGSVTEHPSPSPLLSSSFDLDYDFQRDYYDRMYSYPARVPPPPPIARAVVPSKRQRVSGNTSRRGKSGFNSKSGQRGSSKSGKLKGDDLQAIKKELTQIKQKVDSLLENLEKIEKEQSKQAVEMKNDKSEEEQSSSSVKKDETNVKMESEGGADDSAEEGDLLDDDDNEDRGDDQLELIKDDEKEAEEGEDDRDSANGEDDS

Regarding “Survival of motor neuron-related-splicing factor 30, O75940”, the “listed as a hit” value in experiment [1] was “yes”.

Pre-mRNA-processing factor 6, O94906: the “listed as a hit” value (with NHP2-like protein 1; in experiment [2]) was “yes” in each case. As to “Probable ATP-dependent RNA helicase DDX5, P17844”, the “listed as a hit” value in experiment [3] is given as “yes”.
